Reference: PubChem BioAssay
Active and inactive are the calls of the source.

Assays:
[1] = A549 cell viability effects, profiling panel, calcein-AM fluorescence, 48 h, basal (AID 1162); settings: higher = more signal
[2] = adipocyte viability effects, profiling panel, cell-based, 3T3-L1 adipocytes, calcein-AM fluorescence, 48 h, basal (AID 1163); settings: 3T3-L1 adipocytes viability, higher = more signal
[3] = HepG2 cell viability effects, profiling panel, calcein-AM fluorescence, 48 h, basal (AID 1164); settings: higher = more signal
[4] = MM1S cell viability effects, profiling panel, calcein-AM fluorescence, 48 h, basal (AID 1165); settings: higher = more signal;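 further: viability of MM1S multiple myeloma cells under basal unstimulated conditions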
[5] = basal RPMI8226 viability, no added stimulus, profiling panel, cell-based, calcein-AM fluorescence, 48 h, PK04 Diversity Set (AID 1166); settings: RPMI8226 myeloma viability, higher = more signal;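 further: cells grown under basal conditions without added stimulus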
[6] = basal HepG2 mitochondrial membrane potential changes, profiling panel, cell-based, JC-1 fluorescence, 24 h, 100 nL compound (AID 1167); settings: higher = more signal
[7] = basal 3T3-L1 adipocyte mitochondrial potential changes, profiling panel, cell-based, JC-1 fluorescence, 3T3-L1 adipocytes, 24 h, 100 nL compound (AID 1168); settings: JC-1 mitochondrial fluorescence, higher = more signal, called active from +8 up or from −8 down
[8] = basal RPMI8226 mitochondrial membrane potential changes, profiling panel, cell-based, JC-1 fluorescence, 24 h, 100 nL compound (AID 1169); settings: RPMI8226 myeloma, JC-1 mitochondrial potential fluorescence, higher = more signal
[9] = basal MM1S mitochondrial membrane potential changes, profiling panel, cell-based, JC-1 fluorescence, 24 h, 100 nL compound (AID 1170); settings: higher = more signal
[10] = A549 lung cancer cell viability effects, profiling panel, resazurin fluorescence, 24 h, PK04 Diversity Set (AID 1171); settings: higher = more signal, called active from +8 up or from −8 down
Further: test concentration not given here.

| SMILES | z-score [1] | z-score [2] | z-score [3] | z-score [4] | z-score [5] | z-score [6] | z-score [7] | z-score [8] | z-score [9] | z-score [10] |
| --- | --- | --- | --- | --- | --- | --- | --- | --- | --- | --- |
| COC(=O)C(CC#Cc1ccc2c(c1)[C@]1(C(=O)N2)[C@H](c2ccccc2OCCO)N2[C@H](c3ccccc3)[C@H](c3ccccc3)OC(=O)[C@H]2[C@@H]1C(=O)O)C(=O)OC | 1.45 | 0.0879 | 1.38 | -2.37 | -2.41 | 1.11 | -0.847 (inactive) | -0.214 | -0.197 | 0.917 (inactive) |
| CC(=O)n1cc(C(O)C2C=CC3C(=O)NC(=O)C3N2Nc2ccccn2)c2ccccc21 (stereo not given) | -0.407 | -1.52 | -0.252 | 0.0238 | 0.102 | -0.743 | -0.424 (inactive) | 0.634 | -0.0433 | -1.02 (inactive) |
| O=C(CS)NCCCCCNC(=O)[C@@H]1C[C@@H]2C(=O)NCC(=O)N2[C@@H]1c1cccc(OCCO)c1 | 0.686 | 0.45 | 0.938 | 0.231 | 0.842 | 1.85 | -0.102 (inactive) | -0.738 | -0.249 | -0.696 (inactive) |
| COc1ccc([Si](C)(C)[C@@H]2[C@@H](CCn3cc([C@H](O)c4ccccc4)nn3)O[C@]3(C(=O)N(Cc4cccc(N5CCC5=O)c4)c4ccccc43)[C@H]2C)cc1 | 0.208 | 0.745 | -0.924 | -0.6 | -0.984 | -0.262 | 1.15 (inactive) | -0.735 | -0.487 | 0.0773 (inactive) |
| CCOc1cc(C(O)C2C=CC3C(=O)N(c4ccccc4)C(=O)C3N2Nc2ccc(C(C)C)cc2)ccc1O (stereo not given) | -0.65 | -0.538 | -0.159 | -2.67 | -1.16 | -1.66 | -0.457 (inactive) | 0.41 | -0.19 | -0.866 (inactive) |
| COCCOC(=O)N1C(=O)[C@@]2(c3cc(C#CC4(O)CCCCCC4)ccc31)[C@H](C(=O)Nc1nc3ccccc3s1)[C@H]1C(=O)O[C@H](c3ccccc3)[C@H](c3ccccc3)N1[C@@H]2c1ccc(OCCO)cc1 | -0.593 | 1.47 | -0.15 | -1.83 | -2.56 | -3.3 | -0.438 (inactive) | -0.635 | -1.18 | 0.566 (inactive) |
| O=C1C2C=CC(C(O)C=Cc3ccc([N+](=O)[O-])cc3)N(n3cnnc3)C2C(=O)N1Cc1ccccc1 (stereo not given) | -0.915 | 0.0646 | -0.129 | -0.232 | -1.03 | -1.07 | -0.566 (inactive) | 0.646 | -0.178 | 0.367 (inactive) |
| COCCOC(=O)N1C(=O)[C@@]2(c3ccccc31)[C@H](C(=O)N1CCCCCCC1)[C@H]1C(=O)O[C@H](c3ccccc3)[C@H](c3ccccc3)N1[C@@H]2c1ccc(OCCO)cc1 | -0.134 | -0.202 | -0.265 | -0.88 | -1.07 | -0.639 | -1.75 (inactive) | -0.714 | -1.15 | 0.526 (inactive) |
| COC(=O)[C@@]1(Cc2ccc(F)cc2)[C@H]2c3cc(C(=O)N(C)C)n(Cc4cc(C)n(C)n4)c3C[C@H]2CN1C(=O)c1ccccc1 | -0.492 | -0.202 | -0.395 | -0.9 | -0.528 | 0.635 | -1.01 (inactive) | -0.12 | 0.203 | -0.759 (inactive) |
| CCOC(=O)[C@H]1C/C=C/C[C@H](C(=O)OCC)C(=O)O[C@H]2[C@@H](OC)O[C@H](CO)[C@@H](OC(=O)c3ccc(Br)cc3)[C@@H]2OC1=O | 0.645 | -0.009 | 0.404 | -3.12 | -3.75 | -0.971 | -0.339 (inactive) | -0.935 | -1.3 | -1.92 (inactive) |
| CN1C(=O)C2C=CC(C(O)c3ccccc3)N(N3CCCCC3)C2C1=O (stereo not given) | -1.15 | -0.898 | -0.0624 | -0.4 | 0.539 | -0.699 | 0.651 (inactive) | 0.0583 | 0.581 | -0.789 (inactive) |
| COC(=O)[C@H](Cc1ccccc1)N[C@H](/C=C/C1CC1)[C@@H](O)Cc1ccccc1 | -0.531 | -0.451 | 0.021 | 0.18 | 0.732 | 1.46 | 0.792 (inactive) | -0.52 | -1.88 | 1.2 (inactive) |
| O=C1O[C@@H](c2ccccc2)[C@@H](c2ccccc2)N2[C@@H](c3ccccc3OCCO)[C@]3(C(=O)Nc4ccccc43)[C@@H](C(=O)O)[C@H]12 | -0.796 | 0.266 | 0.045 | -2.64 | 0.0803 | 0.249 | -0.742 (inactive) | 0.649 | 0.554 | 0.362 (inactive) |
| NC(=O)[C@@H]1[C@H]2C(=O)O[C@H](c3ccccc3)[C@H](c3ccccc3)N2[C@H](c2ccc(O)cc2)[C@@]12C(=O)Nc1ccc(C#CC3=CCCCC3)cc12 | -1.42 | -0.0881 | -5.06 | -3.27 | -4.17 | -3.59 | -1.58 (inactive) | -0.88 | -1.94 | -0.274 (inactive) |
| COCC(=C=CC[C@H](O)c1cccc(OCCO)c1)C[C@H](O)c1cc(Cl)cc(Cl)c1O | 0.593 | -0.317 | 0.956 | -0.967 | -0.193 | 0.277 | 0.86 (inactive) | 0.262 | -0.931 | 0.627 (inactive) |
| O=C1O[C@H](c2ccccc2)[C@H](c2ccccc2)N2[C@H]1[C@@H](C(=O)NC[C@H](O)c1ccccc1)[C@]1(C(=O)Nc3ccc(C#CC4=CCCCC4)cc31)[C@H]2c1ccccc1OCCO | -2.45 | -0.406 | -3.88 | -3.28 | -4.23 | -2.22 | 1.26 (inactive) | -1.09 | -1.79 | -3.3 (inactive) |

| SMILES | z-score [1] | z-score [2] | z-score [3] | z-score [4] | z-score [5] | z-score [6] | z-score [7] | z-score [8] | z-score [9] | z-score [10] |
| --- | --- | --- | --- | --- | --- | --- | --- | --- | --- | --- |
| COC(=O)[C@@]1(Cc2ccccc2)[C@H]2c3cc(C(=O)N(C)C)n(Cc4ccc(OC)c(OC)c4)c3C[C@H]2CN1C(=O)c1ccccc1 | -1.29 | -0.24 | 0.148 | -1.42 | -2.64 | 0.811 | -1.12 (inactive) | -0.706 | -1.14 | -1.2 (inactive) |
| O=C1O[C@@H](c2ccccc2)[C@@H](c2ccccc2)N2[C@@H](c3ccc(OCCO)cc3)[C@]3(C(=O)Nc4ccc(C#CC5=CCCCC5)cc43)[C@@H](C(=O)N3CCCCCCC3)[C@H]12 | -0.364 | 0.284 | 1.1 | -0.446 | -1.31 | 0.226 | -4.13 (inactive) | -0.831 | -1.14 | -0.207 (inactive) |
| O=C(NC1CC1)[C@@H]1c2ccccc2C(=O)N(Cc2cc(F)cc(C(F)(F)F)c2)[C@H]1c1ccc(CO)cc1 | 0.35 | -0.392 | -0.134 | -1.65 | 0.88 | 0.86 | -0.587 (inactive) | 0.0276 | -0.232 | 1.36 (inactive) |
| COc1ccccc1CN1C(=O)c2ccccc2[C@@]2(Cc3ccccc3N(CCCN(C)C)C2=O)[C@@H]1c1ccc(CO)cc1 | -0.733 | 1.31 | -0.655 | 0.229 | -0.0261 | 0.511 | -0.459 (inactive) | 0.00572 | -0.343 | -0.483 (inactive) |
| OB1C=CCC(CCc2ccccc2)O1 (stereo not given) | 0.345 | 0.638 | 0.36 | 0.293 | 0.364 | 1.39 | 0.244 (inactive) | -0.855 | 0.954 | -1.01 (inactive) |
| CC(C)(C)OC(=O)CC[C@@]1(C(=O)N2CCCCC2)N=C(c2ccc(OCCCO)cc2)O[C@@H]1c1ccccc1 | -0.637 | 0.452 | 0.644 | -1.99 | -2.22 | 1.59 | 0.0803 (inactive) | -0.636 | 0.0287 | 0.894 (inactive) |
| COCCOC(=O)N1C(=O)[C@@]2(c3ccccc31)[C@H](C(=O)N1CCc3cc(OC)c(OC)cc3C1)[C@H]1C(=O)O[C@H](c3ccccc3)[C@H](c3ccccc3)N1[C@@H]2c1ccc(O)cc1 | 2.4 | 1.1 | 1.76 | 0.275 | 0.0454 | 0.218 | 0.743 (inactive) | -0.69 | 0.0766 | -0.223 (inactive) |
| COC(=O)c1c(CC[C@@H](CO)NC(=O)N[C@@H](Cc2ccccc2)Cn2cc(-c3ccccn3)nn2)oc(C(=O)N2CCOCC2)c1C(=O)OC | 0.122 | 0.17 | -1.31 | 0.527 | 0.642 | -0.105 | 0.0526 (inactive) | -0.652 | -0.0834 | 0.765 (inactive) |
| COCCCNC(=O)[C@@]1(Cc2ccccc2)N=C(c2ccc(OCCCO)cc2)O[C@H]1c1ccccc1CN=[N+]=[N-] | 0.925 | -0.703 | 0.941 | -0.0943 | -1.75 | 1.31 | 0.571 (inactive) | -1.26 | -0.918 | -0.484 (inactive) |
| COC(=O)c1c(CC[C@@H](CO)NC(=O)N[C@H](Cc2ccccc2)Cn2cc(-c3ccccn3)nn2)oc(C(C)=O)c1C(=O)OC | 0.372 | 0.337 | -0.362 | 0.258 | -0.406 | -0.607 | -0.821 (inactive) | -0.0316 | -0.131 | -0.533 (inactive) |
| C=CC1c2cc(O)c(OC)cc2CCN1Cc1cccc(OC(F)(F)F)c1 (stereo not given) | -1.97 | 0.566 | -3.19 | -3.18 | -2.2 | -2.6 | -0.604 (inactive) | -0.752 | -1.85 | -0.821 (inactive) |
| [N-]=[N+]=Nc1ccccc1C[C@]1(C(=O)NCC(O)CO)N=C(c2ccc(OCCCO)cc2)O[C@H]1c1ccccc1 (stereo not given in full) | -0.432 | -0.281 | -0.259 | -1.04 | -0.984 | -0.571 | -0.332 (inactive) | -0.514 | -0.283 | 0.381 (inactive) |
| COc1ccc(NC(=O)O[C@H]2[C@H](OC(=O)c3cc4ccccc4[nH]3)[C@@H](OC(=O)c3cc4ccccc4[nH]3)[C@@H](OC)O[C@@H]2CO)cc1 | 0.349 | 0.203 | 0.825 | -0.699 | 0.422 | 0.923 | 1.93 (inactive) | 0.168 | -0.117 | -1.92 (inactive) |
| C=C(/C(=C/C[C@H](OC(=O)c1ccncc1)c1ccc(OCCO)cc1)c1cc(C(=O)OC)ccc1OC)C(C)C | 0.0699 | 1.62 | -0.274 | -0.158 | -1.9 | 0.751 | 0.111 (inactive) | -0.143 | 0.503 | 0.827 (inactive) |
| C=CCN1Cc2ccccc2[C@@H]2OC(c3ccc(OCCCO)cc3)=N[C@]2(CCS(=O)(=O)c2ccccc2)C1=O | -0.251 | 0.771 | 0.574 | -1.12 | -0.664 | -0.187 | -0.303 (inactive) | -1.06 | -0.181 | 0.315 (inactive) |
